Laboratory results published in PubChem BioAssay AID1159580 (chemical genetic matrix, 2015).
The whole screen tested about 5,500 compounds, of which about 2,000 (36%) were called active. Inconclusive results (about 18%) are left out. No stated cut-off is given here; in the data, active means normalized growth mostly below about 0.91 (no sharp cut-off); inconclusive means no clear call, values can overlap the other calls; inactive means mostly above about 0.92. The list shows a part of the results.

Test: chemical genetic growth profiling, strain panel (AID 1159580);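 further: tested at 20 µM; growth read once vehicle control cultures reached saturation at 30 °C; 1 = growth at the plate median or of vehicle wells; lower values mean less growth of the strain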
Conditions: growth OD

Measured: normalized growth

Nc1nc(=S)c2[nH]cnc2[nH]1
inactive: S. cerevisiae deletion strains, locus YJR075W, strain HOC1, active compounds read low 1.03 | S. cerevisiae deletion strains, locus YKL009W, strain mrt4, active compounds read low 1 | S. cerevisiae deletion strains, locus YKL068W, active compounds read low 1 | S. cerevisiae deletion strains, locus YKL085W, strain MDH1 (second series), active compounds read low 1.02 | S. cerevisiae deletion strains, locus YKL085W, strain MDH1, active compounds read low 1.02 | S. cerevisiae deletion strains, locus YKL160W, strain elf1, active compounds read low 0.943 | S. cerevisiae deletion strains, locus YKL190W, strain CNB1, active compounds read low 1 | S. cerevisiae deletion strains, locus YKR001C, strain vps1, active compounds read low 1.01 | S. cerevisiae deletion strains, locus YKR026C, strain gcn3, active compounds read low 0.976 | S. cerevisiae deletion strains, locus YKR091W, strain srl3, active compounds read low 0.975 | S. cerevisiae deletion strains, locus YLL001W, strain dnm1, active compounds read low 1 | S. cerevisiae deletion strains, locus YLL026W, active compounds read low 0.983 | S. cerevisiae deletion strains, locus YLL041C, strain sdh2, active compounds read low 0.984 | S. cerevisiae deletion strains, locus YLR027C, strain aat2, active compounds read low 0.992 | S. cerevisiae deletion strains, locus YLR039C, strain RIC1, active compounds read low 1.08 | S. cerevisiae deletion strains, locus YLR058C, strain SHM2, active compounds read low 1.01 | S. cerevisiae deletion strains, locus YLR102C, strain apc9, active compounds read low 0.999 | S. cerevisiae deletion strains, locus YLR113W, strain HOG1, active compounds read low 0.984 | S. cerevisiae deletion strains, locus YLR221C, strain rsa3, active compounds read low 1.03 | S. cerevisiae deletion strains, locus YLR258W, strain gsy2, active compounds read low 0.961 | S. cerevisiae deletion strains, locus YLR262C, strain YPT6 (second series), active compounds read low 1 | S. cerevisiae deletion strains, locus YLR262C, strain YPT6, active compounds read low 1.07 | S. cerevisiae deletion strains, locus YLR268W, strain sec22, active compounds read low 1.01 | S. cerevisiae deletion strains, locus YLR320W, strain mms22, active compounds read low 0.992 | S. cerevisiae deletion strains, locus YLR330W, strain CHS5, active compounds read low 1.01 | S. cerevisiae deletion strains, locus YLR342W, strain FKS1 (second series), active compounds read low 1 | S. cerevisiae deletion strains, locus YLR342W, strain FKS1, active compounds read low 0.957 | S. cerevisiae deletion strains, locus YLR357W, strain rsc2, active compounds read low 0.937 | S. cerevisiae deletion strains, locus YLR370C, strain arc18, active compounds read low 0.974 | S. cerevisiae deletion strains, locus YLR371W, strain rom2, active compounds read low 1 | S. cerevisiae deletion strains, locus YLR384C, strain iki3, active compounds read low 0.97 | S. cerevisiae deletion strains, locus YLR418C, strain cdc73, active compounds read low 1 | S. cerevisiae deletion strains, locus YML016C, strain PPZ1, active compounds read low 1.01 | S. cerevisiae deletion strains, locus YML032C, strain rad52, active compounds read low 0.996 | S. cerevisiae deletion strains, locus YML120C, strain ndi1, active compounds read low 0.983 | S. cerevisiae deletion strains, locus YML124C, strain tub3, active compounds read low 0.998 | S. cerevisiae deletion strains, locus YMR058W, strain fet3, active compounds read low 1 | S. cerevisiae deletion strains, locus YMR078C, strain ctf18, active compounds read low 0.997 | S. cerevisiae deletion strains, locus YMR125W, strain sto1, active compounds read low 0.952 | S. cerevisiae deletion strains, locus YMR129W, active compounds read low 0.971 | S. cerevisiae deletion strains, locus YMR205C, strain PFK2, active compounds read low 0.995 | S. cerevisiae deletion strains, locus YMR223W, strain ubp8, active compounds read low 0.985 | S. cerevisiae deletion strains, locus YMR231W, strain pep5, active compounds read low 0.987 | S. cerevisiae deletion strains, locus YMR263W, strain SAP30, active compounds read low 1 | S. cerevisiae deletion strains, locus YMR307W, strain GAS1, active compounds read low 1.02 | S. cerevisiae deletion strains, locus YNL067W, strain RPL9B, active compounds read low 1.02 | S. cerevisiae deletion strains, locus YNL071W, strain lat1, active compounds read low 0.981 | S. cerevisiae deletion strains, locus YNL128W, strain TEP1, active compounds read low 1.03 | S. cerevisiae deletion strains, locus YNL153C, strain GIM3, active compounds read low 0.992 | S. cerevisiae deletion strains, locus YNL183C, strain NPR1, active compounds read low 0.956 | S. cerevisiae deletion strains, locus YNL209W, strain ssb2, active compounds read low 0.98 | S. cerevisiae deletion strains, locus YNL233W, strain BNI4, active compounds read low 1.01 | S. cerevisiae deletion strains, locus YNL248C, strain rpa49, active compounds read low 0.92 | S. cerevisiae deletion strains, locus YNL250W, strain rad50, active compounds read low 0.992 | S. cerevisiae deletion strains, locus YNL271C, strain bni1, active compounds read low 1 | S. cerevisiae deletion strains, locus YNL298W, strain CLA4, active compounds read low 1.01 | S. cerevisiae deletion strains, locus YNL307C, strain MCK1, active compounds read low 1 | S. cerevisiae deletion strains, locus YNL322C, strain KRE1 (second series), active compounds read low 0.963 | S. cerevisiae deletion strains, locus YNL322C, strain KRE1, active compounds read low 1.02 | S. cerevisiae deletion strains, locus YNR049C, strain mso1, active compounds read low 0.979 | S. cerevisiae deletion strains, locus YNR052C, strain pop2, active compounds read low 0.999 | S. cerevisiae deletion strains, locus YOL006C, strain TOP1, active compounds read low 1.06 | S. cerevisiae deletion strains, locus YOL012C, strain htz1 1.07 | S. cerevisiae deletion strains, locus YOL147C, strain pex11, active compounds read low 0.995 | S. cerevisiae deletion strains, locus YOR001W, strain rrp6, active compounds read low 1.01 | S. cerevisiae deletion strains, locus YOR061W, strain CKA2, active compounds read low 1.01 | S. cerevisiae deletion strains, locus YOR069W, strain VPS5, active compounds read low 1.01 | S. cerevisiae deletion strains, locus YOR070C, strain gyp1, active compounds read low 0.973 | S. cerevisiae deletion strains, locus YOR080W, strain dia2, active compounds read low 0.996 | S. cerevisiae deletion strains, locus YOR083W, strain WHI5, active compounds read low 0.914 | S. cerevisiae deletion strains, locus YOR106W, strain vam3, active compounds read low 0.96 | S. cerevisiae deletion strains, locus YOR136W, strain idh2, active compounds read low 0.999 | S. cerevisiae deletion strains, locus YOR144C, strain elg1, active compounds read low 0.999 | S. cerevisiae deletion strains, locus YOR184W, strain ser1, active compounds read low 1.01 | S. cerevisiae deletion strains, locus YOR231W, strain MKK1, active compounds read low 1.02 | S. cerevisiae deletion strains, locus YOR265W, strain rbl2, active compounds read low 0.991 | S. cerevisiae deletion strains, locus YOR270C, strain vph1, active compounds read low 1.03 | S. cerevisiae deletion strains, locus YOR290C, strain snf2, active compounds read low 0.942 | S. cerevisiae deletion strains, locus YOR316C, strain cot1, active compounds read low 0.997 | S. cerevisiae deletion strains, locus YPL051W, strain arl3, active compounds read low 0.964 | S. cerevisiae deletion strains, locus YPL055C, strain LGE1, active compounds read low 1.02 | S. cerevisiae deletion strains, locus YPL078C, strain atp4, active compounds read low 0.95 | S. cerevisiae deletion strains, locus YPL106C, strain sse1, active compounds read low 0.977 | S. cerevisiae deletion strains, locus YPL240C, strain hsp82, active compounds read low 1.02 | S. cerevisiae deletion strains, locus YPL241C, strain CIN2, active compounds read low 1.01 | S. cerevisiae deletion strains, locus YPL256C, strain CLN2, active compounds read low 0.964 | S. cerevisiae deletion strains, locus YPR119W, strain clb2, active compounds read low 1.01 | S. cerevisiae deletion strains, locus YPR141C, strain kar3, active compounds read low 0.997 | S. cerevisiae deletion strains, locus YPR163C, strain tif3, active compounds read low 1 | S. cerevisiae deletion strains, locus YPR167C, strain met16, active compounds read low 1 | S. cerevisiae deletion strains, strain wtn01, active compounds read low 0.98 | S. cerevisiae strains, strain wild type, active compounds read low 1.01
